Biological target: Hexose transporter 1 (Plasmodium falciparum) (UniProt O97467)
Assay: ST_JUDE_LEISH: Cytotoxicity at 2uM final concentration against transgenic Leishmania Mexicana promastigotes LmPfHT that are glucose transport deficient and complemented with the Plasmodium falciparum hexose transporter. Activity is measured by DNA content using SYBR green in vitro
Assay type: functional

Compound | inhibition
CCc1cc2c3c(N)nc(N)nc3ccc2n1C(C)CC (centres undefined) | 86.6%
N#Cc1cccc(-c2ccc(C(=O)Nc3ccc4c(c3)CCN(C3CCC3)CC4)cn2)c1 | 4.8%
O=C(Nc1ccccc1Oc1ccccc1)NC1CCN(c2ccnc3cc(Cl)ccc23)C1 (centres undefined) | 4.63%
OCCN1CCN(Cc2ccc(-c3ccc(-c4nc5cc(F)ccc5[nH]4)cc3)cc2)CC1 | 6.23%
COc1ccc(N2C(=O)C3C(C2=O)C2(C)c4ccccc4C3(C)c3ccccc32)c([N+](=O)[O-])c1 (centres undefined) | 8.14%
CCNc1cc(C(=O)N[C@@H](Cc2ccccc2)[C@H](O)CNCCc2ccccc2)cc(N2CCCCS2(=O)=O)c1 | -0.67%
CC(=O)Nc1ccc(S(=O)(=O)N(Cc2cccc(Oc3ccccc3)c2)C2CCN(C/C=C(\C)CCC=C(C)C)CC2)cc1 | 0.21%
Cc1[nH]c(-c2ccc(F)cc2)cc1C(=O)NC1CCN(Cc2ccccc2)CC1 | 3.23%
OC(CNc1ccnc(Nc2cccc(CCN3CCOCC3)c2)n1)c1ccccc1 (centres undefined) | 3.46%
CCOC(=O)c1nc(-c2ccc(Cl)cc2)[nH]c1NC(=S)NCCCN1CCOCC1 | 1.52%
Oc1ccc(CCNc2nc(NCCCOc3ccccc3-c3ccncc3)nc(N3CCNCC3)n2)cc1 | 5.15%
CC(O)C1CCCCN1C(=O)c1cccc(-c2cccc(-c3nc4cc(C(F)(F)F)ccc4[nH]3)c2)c1 (centres undefined) | 1.12%
CS(=O)(=O)c1ccc(CCNCc2ccc(-c3ccc(CN(C(=O)C4CC(=O)c5ccccc54)C4Cc5ccccc5C4)cc3)nc2)cc1 (centres undefined) | -0.58%
COc1cc(-c2nc3c4ccccc4c4ccccc4c3[nH]2)cc(OC)c1OC | 1.28%
N#Cc1ccc(N/C(=N\c2ccc(-c3ccccc3)cc2)NC2CCCc3ccccc32)c(O)c1 (centres undefined) | 0.81%
COc1ccc(Br)cc1C1Nc2ccc3ccccc3c2C2=C1C(=O)CC(c1ccccc1)C2 (centres undefined) | 2.25%
O=C(Nc1ccc(C(=O)OCC2CCCN3CCCCC23)cc1)c1ccc(Cl)c(Cl)c1 (centres undefined) | -0.05%
O=C(Cc1cccc(Cl)c1)N1CCc2cc3nccc(N4CCN5CCC[C@H]5C4)c3cc21 | 2.69%
Cc1cc2ncc(C(N)=O)c(Nc3ccc(N4CCOCC4)cc3)c2cc1S(C)(=O)=O | 3.83%
Cc1ccc(Nc2nc3cc(N(C)c4ccnc(Nc5cccc(CS(C)(=O)=O)c5)n4)ccc3o2)cc1 | 4.21%
O=C(Nc1cccc(CN2CCCN(CCc3ccccc3)CC2)c1)c1cc2ccccc2s1 | -1.82%
O=C(NCCCCN1CCC(O)(c2ccc3c(c2)OCO3)CC1)c1ccc(NC(=O)c2ccc(Cl)cc2)cc1 | 1.45%
COc1ccc2nccc(N(C)CC3(O)CCN(CC(O)c4ccc5c(c4)NC(=O)CS5)CC3)c2n1 (centres undefined) | -0.78%
O=C(/C=C/c1ccc(Cl)c(Cl)c1)NCCCCCN1CCC(NC(=S)Nc2ccc(Cl)c(Cl)c2)CC1 | 5.09%

Biological target: Glucose transporter (Leishmania mexicana) (UniProt O61059)
Assay: ST_JUDE_LEISH: Cytotoxicity at 2uM final concentration against transgenic Leishmania Mexicana promastigotes LmGT2 that are glucose transport deficient and complemented with the L. Mexicana glucose transporter 2. Activity is measured by DNA content using SYBR green in vitro
Assay type: functional

Compound | inhibition
CCc1cn2c3c(cc(C(=O)N[C@@H](Cc4ccccc4)[C@H](O)CNC4CCC4)cc13)N(C)S(=O)(=O)CC2 | 1.83%
CCN(CC)CCCC(C)Nc1ccnc2ccc(OC)cc12 (centres undefined) | 8.52%
CC[C@H](C)CNC(=O)c1ccnc(-c2ccc(CN3CCC(N4CCCC4)CC3)cc2)c1 | 0.35%
Cc1cccc(C(O)CNc2ccnc(Nc3cccc(-c4csc(C)n4)c3)n2)c1 (centres undefined) | 2.54%
Brc1cc(Br)c2c(c1)C(NCCCNC1CCNc3c(Br)cc(Br)cc31)CCN2 (centres undefined) | 0.34%
CCOC(=O)Nc1cc(-c2csc(N=C(N)N)n2)cc([N+](=O)[O-])c1 | 1.09%
CCC(C)Oc1ccc2nc(N)nc(N)c2c1Cl (centres undefined) | 30%
Cc1ccc(C)c(S(=O)(=O)NCC2CCN(Cc3ccc(O)cc3)CC2)c1 | -2.61%
COc1cccc2cc(C(=O)N[C@@H](CC(C)C)C(=O)N[C@H](C=NN3CCCC3=O)Cc3ccccc3)oc12 | 2.7%
CC1CN(c2nc(NCCc3ccc(O)cc3)nc(NCc3ccccc3-c3ccc(C(F)(F)F)cc3)n2)CC(C)N1 (centres undefined) | 6.55%
Cc1nc(-c2cccc(Nc3ccnc4cc(-c5nccs5)ccc34)c2)no1 | 2.74%
O=C(CN1CCN(C(=O)c2ccco2)CC1)Nc1ccccc1Br | -3.97%
O=C(Nc1ccon1)c1cc(-c2cccnc2)nc2ccc(Br)cc12 | 0.72%
FC(F)(F)c1ccc2[nH]c(-c3ccc(-c4ccc(CN5CCN(c6ccncc6)CC5)cc4)s3)nc2c1 | -2.12%
Clc1cc(Cl)c2cc(CNCCCNc3ccc4ccccc4n3)[nH]c2c1 | 1%
Cc1cc(O)c(CN2CCN(Cc3cccs3)CC2)cc1C(C)C | 2.94%
CCc1cc2c3c(N)nc(N)nc3ccc2n1C(C)CC (centres undefined) | 80.3%
N#Cc1cccc(-c2ccc(C(=O)Nc3ccc4c(c3)CCN(C3CCC3)CC4)cn2)c1 | 5.26%
O=C(Nc1ccccc1Oc1ccccc1)NC1CCN(c2ccnc3cc(Cl)ccc23)C1 (centres undefined) | 3.25%
OCCN1CCN(Cc2ccc(-c3ccc(-c4nc5cc(F)ccc5[nH]4)cc3)cc2)CC1 | 3.78%

Compound | inhibition
COc1ccc(N2C(=O)C3C(C2=O)C2(C)c4ccccc4C3(C)c3ccccc32)c([N+](=O)[O-])c1 (centres undefined) | 9.94%
CCNc1cc(C(=O)N[C@@H](Cc2ccccc2)[C@H](O)CNCCc2ccccc2)cc(N2CCCCS2(=O)=O)c1 | -3.28%
CC(=O)Nc1ccc(S(=O)(=O)N(Cc2cccc(Oc3ccccc3)c2)C2CCN(C/C=C(\C)CCC=C(C)C)CC2)cc1 | -0.73%
Cc1[nH]c(-c2ccc(F)cc2)cc1C(=O)NC1CCN(Cc2ccccc2)CC1 | -0.98%
OC(CNc1ccnc(Nc2cccc(CCN3CCOCC3)c2)n1)c1ccccc1 (centres undefined) | 1.35%
CCOC(=O)c1nc(-c2ccc(Cl)cc2)[nH]c1NC(=S)NCCCN1CCOCC1 | -2.41%
Oc1ccc(CCNc2nc(NCCCOc3ccccc3-c3ccncc3)nc(N3CCNCC3)n2)cc1 | 5.3%
CC(O)C1CCCCN1C(=O)c1cccc(-c2cccc(-c3nc4cc(C(F)(F)F)ccc4[nH]3)c2)c1 (centres undefined) | -0.12%
CS(=O)(=O)c1ccc(CCNCc2ccc(-c3ccc(CN(C(=O)C4CC(=O)c5ccccc54)C4Cc5ccccc5C4)cc3)nc2)cc1 (centres undefined) | -0.89%
COc1cc(-c2nc3c4ccccc4c4ccccc4c3[nH]2)cc(OC)c1OC | 1.58%
N#Cc1ccc(N/C(=N\c2ccc(-c3ccccc3)cc2)NC2CCCc3ccccc32)c(O)c1 (centres undefined) | -0.07%
COc1ccc(Br)cc1C1Nc2ccc3ccccc3c2C2=C1C(=O)CC(c1ccccc1)C2 (centres undefined) | 3.67%
O=C(Nc1ccc(C(=O)OCC2CCCN3CCCCC23)cc1)c1ccc(Cl)c(Cl)c1 (centres undefined) | 0.18%
O=C(Cc1cccc(Cl)c1)N1CCc2cc3nccc(N4CCN5CCC[C@H]5C4)c3cc21 | 4.38%
Cc1cc2ncc(C(N)=O)c(Nc3ccc(N4CCOCC4)cc3)c2cc1S(C)(=O)=O | 5.19%
Cc1ccc(Nc2nc3cc(N(C)c4ccnc(Nc5cccc(CS(C)(=O)=O)c5)n4)ccc3o2)cc1 | 4.65%
O=C(Nc1cccc(CN2CCCN(CCc3ccccc3)CC2)c1)c1cc2ccccc2s1 | 1.52%
O=C(NCCCCN1CCC(O)(c2ccc3c(c2)OCO3)CC1)c1ccc(NC(=O)c2ccc(Cl)cc2)cc1 | -1.6%
COc1ccc2nccc(N(C)CC3(O)CCN(CC(O)c4ccc5c(c4)NC(=O)CS5)CC3)c2n1 (centres undefined) | -0.26%
O=C(/C=C/c1ccc(Cl)c(Cl)c1)NCCCCCN1CCC(NC(=S)Nc2ccc(Cl)c(Cl)c2)CC1 | 3.5%
